Columns and labels:
Assay in all cases: log2 ratio of Biotin-Ahx-Ub-VS probe labelling (fragment/DMSO); higher = less target engagement (more negative = stronger competition), active = hit call of the paper (q ≤ 0.05, log2 ratio ≤ -1)
Settings in all cases: compound concentration: 200 uM; treatment time: 3 h
USP34 = USP34 (UniProt Q70CQ2)
Summary of the method: (§1)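 Labelled DUBs from HEK293T lysate were NeutrAvidin-enriched, digested with LysC and trypsin, and run by diaPASEF LC-MS/MS. Before that, each 495 µg sample in Tris/CHAPS/IGEPAL buffer with protease inhibitors was treated in triplicate with fragment at 200 µM or vehicle for 3 h, then with Biotin-Ahx-Ub-VS at 0.5 µM final for 1 h. Values are average log2 ratios of fragment over vehicle by unpaired t-test, based on global-median-normalised Spectronaut label-free quantities from proteins with ≥2 unique peptides.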

USP36 = biological target: T1, USP36 (UniProt Q9P275)
T1 sequence (whole entry): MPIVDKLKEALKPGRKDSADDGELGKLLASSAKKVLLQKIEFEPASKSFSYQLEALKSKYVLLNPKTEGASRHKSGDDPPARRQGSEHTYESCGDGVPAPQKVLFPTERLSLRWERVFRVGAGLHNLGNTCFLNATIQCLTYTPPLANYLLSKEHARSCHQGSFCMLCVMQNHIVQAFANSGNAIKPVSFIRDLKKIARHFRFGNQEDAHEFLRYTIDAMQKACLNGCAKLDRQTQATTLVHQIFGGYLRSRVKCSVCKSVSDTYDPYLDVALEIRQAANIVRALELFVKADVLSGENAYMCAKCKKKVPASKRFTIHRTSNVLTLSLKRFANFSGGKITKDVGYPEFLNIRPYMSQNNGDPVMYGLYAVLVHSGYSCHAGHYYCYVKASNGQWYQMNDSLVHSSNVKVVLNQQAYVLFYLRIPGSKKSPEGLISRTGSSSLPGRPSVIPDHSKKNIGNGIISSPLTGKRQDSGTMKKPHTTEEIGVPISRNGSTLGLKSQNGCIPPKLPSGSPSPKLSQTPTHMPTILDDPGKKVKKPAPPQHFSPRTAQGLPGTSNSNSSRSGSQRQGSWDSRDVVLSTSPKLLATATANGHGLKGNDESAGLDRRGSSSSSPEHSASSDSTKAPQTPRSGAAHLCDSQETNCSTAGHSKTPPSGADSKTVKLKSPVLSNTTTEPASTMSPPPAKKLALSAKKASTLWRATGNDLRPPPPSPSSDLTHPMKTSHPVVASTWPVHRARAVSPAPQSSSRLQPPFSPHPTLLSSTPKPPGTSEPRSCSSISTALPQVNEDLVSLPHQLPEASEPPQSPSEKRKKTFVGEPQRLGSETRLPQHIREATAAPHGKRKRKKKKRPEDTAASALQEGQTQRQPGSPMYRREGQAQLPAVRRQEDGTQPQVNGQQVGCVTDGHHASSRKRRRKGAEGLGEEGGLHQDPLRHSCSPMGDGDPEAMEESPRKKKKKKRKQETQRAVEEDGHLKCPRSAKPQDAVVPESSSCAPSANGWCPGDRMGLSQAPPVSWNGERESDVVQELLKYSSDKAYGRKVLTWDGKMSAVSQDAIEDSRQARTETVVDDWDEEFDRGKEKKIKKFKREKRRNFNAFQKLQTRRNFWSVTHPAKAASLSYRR
Summary of the method: as §1

USP38 = biological target: T2, USP38 (UniProt Q8NB14)
T2 sequence (whole entry): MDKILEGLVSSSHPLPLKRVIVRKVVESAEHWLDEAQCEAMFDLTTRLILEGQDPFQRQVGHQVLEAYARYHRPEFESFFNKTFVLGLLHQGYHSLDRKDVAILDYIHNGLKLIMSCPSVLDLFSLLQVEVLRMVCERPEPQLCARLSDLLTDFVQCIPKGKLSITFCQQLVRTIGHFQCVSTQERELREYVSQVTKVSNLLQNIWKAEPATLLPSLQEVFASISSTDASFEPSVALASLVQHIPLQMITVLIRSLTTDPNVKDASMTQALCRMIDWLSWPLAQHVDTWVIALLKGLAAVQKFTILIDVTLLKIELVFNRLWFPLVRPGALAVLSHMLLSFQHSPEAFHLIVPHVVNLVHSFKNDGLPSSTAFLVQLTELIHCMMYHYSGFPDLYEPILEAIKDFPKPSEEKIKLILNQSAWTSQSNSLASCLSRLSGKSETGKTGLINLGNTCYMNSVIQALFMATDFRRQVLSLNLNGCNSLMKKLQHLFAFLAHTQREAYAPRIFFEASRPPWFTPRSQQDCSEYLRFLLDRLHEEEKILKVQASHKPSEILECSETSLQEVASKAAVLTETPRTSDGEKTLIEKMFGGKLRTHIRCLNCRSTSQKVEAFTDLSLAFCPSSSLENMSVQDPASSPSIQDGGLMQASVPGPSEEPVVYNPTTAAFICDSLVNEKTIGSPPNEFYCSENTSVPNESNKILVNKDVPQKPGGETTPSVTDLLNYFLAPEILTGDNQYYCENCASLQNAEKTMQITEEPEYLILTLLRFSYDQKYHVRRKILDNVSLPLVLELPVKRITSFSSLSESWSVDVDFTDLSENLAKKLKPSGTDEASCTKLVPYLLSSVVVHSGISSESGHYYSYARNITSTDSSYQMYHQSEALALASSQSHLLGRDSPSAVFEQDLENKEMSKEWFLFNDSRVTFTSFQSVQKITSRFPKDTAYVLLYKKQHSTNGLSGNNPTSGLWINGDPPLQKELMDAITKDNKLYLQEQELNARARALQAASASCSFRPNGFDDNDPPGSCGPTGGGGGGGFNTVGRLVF
Summary of the method: as §1

USP39 = biological target: T3, USP39 (UniProt Q53GS9)
T3 sequence (whole entry): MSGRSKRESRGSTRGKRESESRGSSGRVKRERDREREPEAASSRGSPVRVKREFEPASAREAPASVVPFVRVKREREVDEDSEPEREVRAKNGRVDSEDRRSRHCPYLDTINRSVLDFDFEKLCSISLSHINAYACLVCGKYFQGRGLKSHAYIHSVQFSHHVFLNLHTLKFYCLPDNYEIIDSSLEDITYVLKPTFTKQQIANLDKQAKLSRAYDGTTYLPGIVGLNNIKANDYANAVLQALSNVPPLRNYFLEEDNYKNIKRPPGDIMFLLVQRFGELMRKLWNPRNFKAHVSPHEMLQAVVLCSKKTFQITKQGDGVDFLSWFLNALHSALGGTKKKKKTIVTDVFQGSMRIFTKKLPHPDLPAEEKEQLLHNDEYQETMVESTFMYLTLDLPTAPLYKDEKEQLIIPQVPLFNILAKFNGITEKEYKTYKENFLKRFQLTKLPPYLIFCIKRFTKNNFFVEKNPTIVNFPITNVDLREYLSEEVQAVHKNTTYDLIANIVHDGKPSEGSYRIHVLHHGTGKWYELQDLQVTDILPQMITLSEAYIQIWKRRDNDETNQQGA
Summary of the method: as §1

USP4 = biological target: T4, USP4 (UniProt Q13107)
T4 sequence (whole entry): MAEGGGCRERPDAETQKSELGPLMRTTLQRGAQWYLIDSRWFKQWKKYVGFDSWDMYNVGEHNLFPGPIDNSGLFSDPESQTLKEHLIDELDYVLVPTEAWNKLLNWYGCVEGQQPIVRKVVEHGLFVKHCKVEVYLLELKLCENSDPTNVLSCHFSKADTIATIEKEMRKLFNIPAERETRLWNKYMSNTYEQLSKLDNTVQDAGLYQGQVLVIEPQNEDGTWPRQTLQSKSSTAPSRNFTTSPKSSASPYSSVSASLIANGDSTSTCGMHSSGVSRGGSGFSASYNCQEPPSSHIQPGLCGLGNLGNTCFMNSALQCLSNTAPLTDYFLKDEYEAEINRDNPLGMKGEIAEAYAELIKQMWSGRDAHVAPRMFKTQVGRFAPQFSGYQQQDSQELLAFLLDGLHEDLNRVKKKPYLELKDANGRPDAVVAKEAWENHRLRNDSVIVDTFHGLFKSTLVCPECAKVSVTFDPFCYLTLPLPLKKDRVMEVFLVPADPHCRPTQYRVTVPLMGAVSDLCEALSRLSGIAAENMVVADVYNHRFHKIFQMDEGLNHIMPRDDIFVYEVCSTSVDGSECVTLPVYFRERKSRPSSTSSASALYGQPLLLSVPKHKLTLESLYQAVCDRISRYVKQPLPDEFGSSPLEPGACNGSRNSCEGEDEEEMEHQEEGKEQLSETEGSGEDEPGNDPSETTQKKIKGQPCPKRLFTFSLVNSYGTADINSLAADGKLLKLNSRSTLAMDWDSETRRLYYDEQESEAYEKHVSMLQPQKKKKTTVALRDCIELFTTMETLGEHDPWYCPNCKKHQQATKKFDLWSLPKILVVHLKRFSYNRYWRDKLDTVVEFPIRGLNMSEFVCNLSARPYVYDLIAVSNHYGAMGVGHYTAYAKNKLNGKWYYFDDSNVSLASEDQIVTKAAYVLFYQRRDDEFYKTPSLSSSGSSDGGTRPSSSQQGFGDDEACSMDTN
Summary of the method: as §1

Measured: log2 ratio of Biotin-Ahx-Ub-VS probe labelling

USP34, sequence (Q70CQ2 whole entry, the tested form may be a part): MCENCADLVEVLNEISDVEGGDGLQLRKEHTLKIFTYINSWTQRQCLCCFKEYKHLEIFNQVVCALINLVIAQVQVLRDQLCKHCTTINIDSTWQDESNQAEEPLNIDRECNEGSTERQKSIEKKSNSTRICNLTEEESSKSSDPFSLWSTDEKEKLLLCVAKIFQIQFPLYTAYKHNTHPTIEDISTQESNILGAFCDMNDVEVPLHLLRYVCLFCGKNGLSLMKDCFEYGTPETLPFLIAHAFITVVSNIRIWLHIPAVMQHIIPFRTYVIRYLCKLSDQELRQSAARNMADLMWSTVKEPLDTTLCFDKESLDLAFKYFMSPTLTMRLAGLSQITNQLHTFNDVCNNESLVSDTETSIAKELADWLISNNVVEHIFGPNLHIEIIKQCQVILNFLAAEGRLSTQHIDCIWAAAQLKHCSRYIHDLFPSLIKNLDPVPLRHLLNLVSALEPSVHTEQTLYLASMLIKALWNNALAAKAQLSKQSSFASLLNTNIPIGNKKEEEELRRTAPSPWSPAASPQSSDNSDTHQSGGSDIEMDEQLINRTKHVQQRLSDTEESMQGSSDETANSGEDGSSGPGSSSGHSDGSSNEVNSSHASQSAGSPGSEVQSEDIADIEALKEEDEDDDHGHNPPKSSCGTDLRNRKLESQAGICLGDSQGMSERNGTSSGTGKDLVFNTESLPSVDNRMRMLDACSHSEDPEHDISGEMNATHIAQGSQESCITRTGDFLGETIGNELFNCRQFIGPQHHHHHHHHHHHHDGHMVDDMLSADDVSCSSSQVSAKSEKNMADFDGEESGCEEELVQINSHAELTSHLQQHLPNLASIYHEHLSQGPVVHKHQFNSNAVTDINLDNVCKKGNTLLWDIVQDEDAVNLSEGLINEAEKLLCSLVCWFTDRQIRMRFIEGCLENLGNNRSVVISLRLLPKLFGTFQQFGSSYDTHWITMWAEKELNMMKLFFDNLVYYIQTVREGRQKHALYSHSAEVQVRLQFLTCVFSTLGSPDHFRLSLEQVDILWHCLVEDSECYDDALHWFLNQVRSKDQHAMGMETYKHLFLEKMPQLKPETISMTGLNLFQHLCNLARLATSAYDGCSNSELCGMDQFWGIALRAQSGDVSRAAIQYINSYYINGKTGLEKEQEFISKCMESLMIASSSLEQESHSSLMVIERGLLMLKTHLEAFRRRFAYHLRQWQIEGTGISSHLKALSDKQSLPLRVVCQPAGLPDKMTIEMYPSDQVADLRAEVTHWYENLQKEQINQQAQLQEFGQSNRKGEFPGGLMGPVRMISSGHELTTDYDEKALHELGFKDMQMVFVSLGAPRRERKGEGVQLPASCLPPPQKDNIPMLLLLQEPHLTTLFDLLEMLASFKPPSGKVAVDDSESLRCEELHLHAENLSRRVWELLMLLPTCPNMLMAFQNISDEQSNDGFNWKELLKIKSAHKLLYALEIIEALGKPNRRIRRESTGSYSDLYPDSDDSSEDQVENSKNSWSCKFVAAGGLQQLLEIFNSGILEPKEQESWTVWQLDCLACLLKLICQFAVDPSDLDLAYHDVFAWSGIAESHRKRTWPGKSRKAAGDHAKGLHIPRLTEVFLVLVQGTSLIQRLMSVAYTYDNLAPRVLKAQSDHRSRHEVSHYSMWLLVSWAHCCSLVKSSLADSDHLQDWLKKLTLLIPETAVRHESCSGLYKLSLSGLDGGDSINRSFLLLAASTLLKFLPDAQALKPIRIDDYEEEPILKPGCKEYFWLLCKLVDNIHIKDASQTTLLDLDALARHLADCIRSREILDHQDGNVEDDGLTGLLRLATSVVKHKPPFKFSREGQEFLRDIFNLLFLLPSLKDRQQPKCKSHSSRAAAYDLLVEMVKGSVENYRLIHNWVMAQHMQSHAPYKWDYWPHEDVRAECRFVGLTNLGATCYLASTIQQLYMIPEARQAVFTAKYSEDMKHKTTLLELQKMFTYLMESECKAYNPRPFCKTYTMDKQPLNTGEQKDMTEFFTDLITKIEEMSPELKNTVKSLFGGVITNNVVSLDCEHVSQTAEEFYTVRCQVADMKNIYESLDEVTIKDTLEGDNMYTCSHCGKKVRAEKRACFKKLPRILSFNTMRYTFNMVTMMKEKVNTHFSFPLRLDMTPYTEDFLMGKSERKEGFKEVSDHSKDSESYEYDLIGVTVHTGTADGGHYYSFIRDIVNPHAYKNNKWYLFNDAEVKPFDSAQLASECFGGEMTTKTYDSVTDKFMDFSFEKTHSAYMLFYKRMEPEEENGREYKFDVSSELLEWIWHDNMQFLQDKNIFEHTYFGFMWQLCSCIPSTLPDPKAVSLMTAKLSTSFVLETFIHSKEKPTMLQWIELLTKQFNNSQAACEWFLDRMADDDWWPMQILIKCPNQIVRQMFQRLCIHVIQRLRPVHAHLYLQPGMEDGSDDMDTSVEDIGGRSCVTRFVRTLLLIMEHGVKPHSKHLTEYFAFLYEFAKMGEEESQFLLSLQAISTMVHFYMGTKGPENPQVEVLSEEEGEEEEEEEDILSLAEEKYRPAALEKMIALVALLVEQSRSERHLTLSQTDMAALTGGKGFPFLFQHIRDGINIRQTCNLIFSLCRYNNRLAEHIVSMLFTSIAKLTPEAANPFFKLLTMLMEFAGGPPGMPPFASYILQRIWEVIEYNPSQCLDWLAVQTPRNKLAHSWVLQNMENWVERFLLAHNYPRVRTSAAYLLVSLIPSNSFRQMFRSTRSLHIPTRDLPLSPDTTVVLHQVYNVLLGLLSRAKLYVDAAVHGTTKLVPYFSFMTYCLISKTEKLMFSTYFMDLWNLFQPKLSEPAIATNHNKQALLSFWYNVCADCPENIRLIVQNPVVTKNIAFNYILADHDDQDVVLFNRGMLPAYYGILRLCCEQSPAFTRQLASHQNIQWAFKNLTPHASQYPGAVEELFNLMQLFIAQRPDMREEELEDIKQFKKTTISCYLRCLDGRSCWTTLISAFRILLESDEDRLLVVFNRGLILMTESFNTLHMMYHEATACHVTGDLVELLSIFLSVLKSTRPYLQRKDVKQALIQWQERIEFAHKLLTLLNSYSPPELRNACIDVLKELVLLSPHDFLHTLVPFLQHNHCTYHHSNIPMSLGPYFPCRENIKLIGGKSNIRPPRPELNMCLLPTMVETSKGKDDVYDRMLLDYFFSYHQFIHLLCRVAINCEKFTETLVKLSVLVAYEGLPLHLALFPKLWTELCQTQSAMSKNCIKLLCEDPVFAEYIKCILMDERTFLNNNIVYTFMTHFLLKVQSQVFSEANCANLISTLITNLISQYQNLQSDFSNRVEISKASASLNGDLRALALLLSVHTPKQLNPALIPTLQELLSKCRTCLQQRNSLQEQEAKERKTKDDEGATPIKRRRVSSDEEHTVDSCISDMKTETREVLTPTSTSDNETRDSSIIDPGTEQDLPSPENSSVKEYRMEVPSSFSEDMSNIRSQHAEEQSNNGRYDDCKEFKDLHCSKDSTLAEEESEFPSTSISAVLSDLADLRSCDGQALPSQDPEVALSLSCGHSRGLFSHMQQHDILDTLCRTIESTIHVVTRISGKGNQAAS

CS(=O)(=O)c1ccc(NC(=O)CCl)cc1
inactive: USP34 0.0382 | USP36 0.166 | USP38 0.0532 | USP39 -0.186 | USP4 -0.0813

From the supplement of paper PMC11732987, “Enantioselective OTUD7B fragment discovery through chemoproteomics screening and high-throughput optimisation” (Communications Chemistry, 2025)
